Only some compounds are listed: those with a hit (about 5.1% of all), similar ones and a draw of the others.
NR3A LBD binder: binders of NR3A ligand-binding domain, primary screen, biophysical, differential scanning fluorimetry, uHTS; AID 1259313, 2017; actives 2.5% (n = 340,000); NR3A LBD differential scanning fluorimetry, Tm shift; 0% = protein alone, 100% = glycine-bound protein; Tm shift relative to glycine control, % at 25 µM;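 active = melting temperature shift of at least 10% of the positive control shift, at one fixed dose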
CRFR2-BP ag: agonists of CRF-BP/CRF-R2 complex, primary screen, cell-based, HEK293, calcium dye fluorescence, uHTS; CRF-binding protein / CRF receptor 2 complex (human); calcium dye fluorescence (FLIPR); percent of saturating CRF peptide response; activation, % at 13.2 µM; actives 0.46% (n = 350,000); AID 588473, 2011;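 active = activation of at least 50%, plus an integration ratio under a set limit after plate pattern correction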;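 also: plate controls were neutral control wells without compound for no effect and CRF at EC100 for full effect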
MPTP block: mitochondrial permeability transition pore inhibitors, primary screen, biochemical, isolated mouse mitochondria, absorbance | Ca2+ swelling absorbance, 30 min | inhibition, % at 10 µM | actives 1.4% (n = 360,000);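 active = inhibition of 50% or more, scaled per plate between neutral and stimulator controls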;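 also: 0% = DMSO wells given calcium and 100% = 1 mM EGTA wells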
ANO1 block: TMEM16A chloride channel inhibitors, primary screen, cell-based, HTS | Anoctamin-1 (Mus musculus), Q8BHY3 | HEK293 TMEM16A/YFP iodide influx fluorescence, ionomycin | normalized B-score (activity score, 25-100; higher = stronger inhibition) at 10 µM | actives 1.2% (n = 310,000);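 active = ratio plate-corrected score three or more library SD toward inhibition, starting fluorescence score within five deviations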;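 also: score derived from kinetic fluorescence span divided by baseline fluorescence per well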
CRFBP-R2 block: antagonists of CRF-BP/CRF-R2 complex, primary screen, cell-based, HEK293, calcium dye fluorescence, uHTS; inhibition, % at 11.8 µM; AID 588475, 2011; CRF-induced calcium fluorescence; actives 0.59% (n = 350,000);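 active = inhibition of the ligand-induced calcium signal above about 50% at the single tested concentration, limit read from the data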
TMEM16A act: TMEM16A chloride channel activators or potentiators, primary screen, cell-based, HTS | Anoctamin-1 (Mus musculus), Q8BHY3 | HEK293 TMEM16A/YFP-H148Q/I152L, iodide quench fluorescence; stronger effect = lower value | B-score at 10 µM | actives 0.3% (n = 340,000) | AID 623877, 2012;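 active = fluorescence-ratio B-score plate-corrected deviation score at least 3 library SD below zero, with starting fluorescence score within 5 deviations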;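 also: channel opened by trigger with iodide after compound preincubation; score built on the fluorescence ratio of max minus min over baseline; more negative score means more quench and so TMEM16A activation or potentiation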
An asterisk follows results filed as active; i = inactive; · = no result shown.

SMILES | NR3A LBD binder | CRFR2-BP ag | MPTP block | ANO1 block | CRFBP-R2 block | TMEM16A act
COCCn1c(N)c(N(Cc2ccccc2)C(=O)c2ccc(N3CCCC3=O)cc2)c(=O)[nH]c1=O | -1.6 | -1.4 | 0.1 | · | -0.6 | i
Cn1c(C(=O)NCCCN2CCN(c3ccccc3F)CC2)cc2c(=O)[nH]c3ccccc3c21 | 16.8* | -2.7 | -0.3 | i | -24.2 | i
Cc1nnc(SCC(=O)Nc2ccc(-c3nc4ccccc4s3)cc2)s1 | 30.1* | 1.3 | 16.5 | i | -22.9 | i
Cc1ccc2sc(N3CCN(C(=O)c4ccc([N+](=O)[O-])o4)CC3)nc2c1C | -3.2 | 5.1 | 0.6 | i | 15.6 | i
O=[N+]([O-])c1ccc(O)c(Nc2ncnc3ccccc23)c1 | 0.0 | 41.5 | 6.0 | i | 62.7* | i
O=c1cc(O)c(-c2ccc(Cl)cc2)c(Cl)[nH]1 | -1.9 | 0.1 | 1.9 | i | 24.2 | i
Cc1ccc(-c2nn(-c3ccc(F)cc3)cc2C(=O)N2CCN(C3CCS(=O)(=O)C3)CC2)cc1 (configuration not stated) | -1.2 | -0.8 | -0.6 | · | -14.4 | -37.5*
CC(C)Oc1ccc(C(=O)Nc2cc(S(=O)(=O)N3CCOCC3)ccc2N2CCOCC2)cc1 | 2.1 | -0.8 | -0.9 | · | 13.2 | i
CCCNC(=O)C1(C)CCCN(C(=O)Cc2cccc(OC)c2)C1 (configuration not stated) | · | · | 0.9 | · | · | ·
NC(=O)c1ccccc1NC(=O)COC(=O)C1(c2ccccc2)CC1 | -2.1 | 1.6 | -1.0 | i | -15.1 | i
CCn1c(SCC(=O)Nc2ccccc2F)nnc1-c1ccoc1C | -0.2 | 0.8 | -1.4 | i | -3.9 | i
O=C(CCCN1C(=O)/C(=C/c2cccs2)SC1=S)Nc1ccccc1O | 10.4* | 0.8 | 4.0 | i | -5.4 | i
COc1cccc(-c2ccc(NC(=O)C3CCCN(CCCn4cccn4)C3)cc2)c1 (configuration not stated) | 10.3* | 2.6 | 2.3 | i | -13.7 | i
Cc1ccc([N+](=O)[O-])cc1N(CC(=O)Nc1ccc(S(=O)(=O)Nc2cccc(C(F)(F)F)c2)cc1)S(C)(=O)=O | 12.3* | -0.6 | -3.8 | i | -5.9 | i
CCOc1cc(-c2nc(-c3ccc(OC)cc3)no2)cc(OCC)c1OCC | -0.2 | 0.5 | -7.5 | i | 10.3 | i
O=C(Nc1ccc(O)cc1)c1cc2ccccc2c(=O)s1 | 23.7* | -2.0 | 1.7 | i | -7.2 | i
CC[C@]1(C(=O)OC)[C@H]2C(=O)N(Cc3ccccc3)C(=O)[C@H]2[C@H]2CN(C)C(=NC)N21 | 1.7 | 0.4 | 0.7 | · | 5.5 | ·
O=S1(=O)[C@H]2C[C@H](CO)O[C@@]2(CO)CN1Cc1ccc(-c2ccc(F)cc2)cc1 | 0.2 | 4.6 | -1.0 | · | 3.6 | ·
O=C(NCc1ccccc1Br)c1cccc2c1C(=O)c1ccc(N3CCC(Cc4ccccc4)CC3)cc1S2(=O)=O | -0.2 | 60.6* | 0.4 | · | -34.5 | i
CCCCCCN1C[C@H](n2cc(COC(=O)c3ccccc3)nn2)[C@@H](O)C[C@@H]1c1ccc(C)cc1 | · | 5.4 | -1.5 | · | -0.1 | ·
CC1CCCN(C(=O)CN(c2ccccc2)S(=O)(=O)c2ccc(F)cc2)C1 (configuration not stated) | -0.4 | -0.9 | -0.6 | · | -5.9 | i
Cc1cccc(Nc2nc(-c3ccc(O)cc3O)cs2)n1 | 39.7* | 0.1 | 2.7 | i | -5.2 | i
COc1cc(OC)cc(C(=O)Nc2ccc(-n3cnnn3)c(C)c2)c1 | -1.1 | -3.1 | 16.8 | i | 8.0 | i
Cc1cccc(OCC(=O)N/N=C/c2cn[nH]c2-c2ccc(Cl)c(Cl)c2)c1 | 27.2* | 3.3 | 2.5 | i | -15.8 | i
COc1ccc(NC(=O)CCN2C(=O)C3CC=CCC3C2=O)cc1S(=O)(=O)N1CCCCC1 (configuration not stated) | -0.1 | -1.7 | -0.1 | · | 12.9 | i
Cc1ccc(S(=O)(=O)N(CC(=O)NCc2ccncc2)Cc2ccc(F)cc2)cc1 | -0.8 | -0.8 | -0.9 | i | -1.8 | i
Cc1ccc(SC[C@H](Cc2ccccc2)N2CC[C@@H](NC(=O)OCc3ccccc3)CCC2=O)cc1 | · | · | · | i | · | ·
Cc1cc(N/N=C/c2ccccc2O)nc(-c2ccccc2O)n1 | 24.6* | -0.5 | 6.3 | i | -2.8 | i
FC(F)(F)c1nnc2sc(-c3ccncc3)nn12 | -0.4 | 0.7 | 1.4 | i | -0.7 | i

Screening results: PubChem, several laboratories
